Records with an inconclusive call do not appear. Activity calls are given as the source filed them. Calls follow the shape of the dose curve; as a rule, active = well fitted inhibition curve with a large enough effect; inconclusive = small, poorly fitted or top-dose-only effect; inactive = flat fitted curve, though single readings scatter.
target: Ferritin light chain (Equus caballus) (UniProt P02791); assay: Confirmation Assay for Identification of Novel General Anesthetics; settings: apoferritin 1-aminoanthracene fluorescence displacement; also: nearly all actives have a fitted effect of over 40% in size
Sequence (P02791 2-175 limits assumed): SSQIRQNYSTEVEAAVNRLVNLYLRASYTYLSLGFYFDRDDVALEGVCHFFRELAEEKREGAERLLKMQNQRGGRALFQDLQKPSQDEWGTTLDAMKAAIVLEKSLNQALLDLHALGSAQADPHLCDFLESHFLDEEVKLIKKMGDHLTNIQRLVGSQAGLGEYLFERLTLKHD
Summary of the method: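 Competitive displacement of profluorescent 1-aminoanthracene from 10 uM horse-spleen apoferritin in 50% saturated 1-AMA/PBS; 10 min RT, fluorescence Ex 380/Em 535. Normalized to free 1-AMA and complex; four-parameter Hill fit.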
Potency is read from the fitted curve at half-maximal effect.

| Compound | Potency |
| --- | --- |
| C/C(=N\Nc1ccc(F)cc1F)c1cccs1 | 11.2 µM (active) |
| Cc1ccc(CC(=O)OCC(=O)NC2CCCC(C)C2C)cc1C (stereo not drawn) | 28.2 µM (active) |
| CCc1ccc(NC(=S)N2CCCCCCC2)cc1 | 14.1 µM (active) |
| NCCOc1ccc(C23CC4CC(CC(C4)C2)C3)cc1 | 11.2 µM (active) |
| CC(=O)Nc1ccc(NCc2ccc(C)s2)cc1 | 17.8 µM (active) |
| COc1ccc(OCCC(=O)NCC23CC4CC(CC(C4)C2)C3)cc1 | 6.31 µM (active) |
| COc1ccccc1CC(=O)NC12CC3CC(CC(C3)C1)C2 | 12.6 µM (active) |
| O=[N+]([O-])c1ccc(CNc2ccc(Cl)cc2)s1 | 22.4 µM (active) |
| CCN(CC)S(=O)(=O)c1ccc(C)c(C)c1 | 22.4 µM (active) |
| CC(NC(=O)COC(=O)Cc1ccsc1)C1CC2CCC1C2 (stereo not drawn) | 31.6 µM (active) |
| Cc1cc(OCC(=O)N(C)C2CCCCC2)cc(C)c1Cl | 35.5 µM (active) |
| C=C(C)C(=O)OC1(C(F)(F)F)Oc2cc(C)ccc2NC1=O (stereo not drawn) | 15.8 µM (active) |
| Nc1nc(-c2cc(Cl)cc(Cl)c2OC(F)F)cs1 | 8.91 µM (active) |
| CC1CCCCC1NC(=O)Cn1nc(-c2ccccc2)ccc1=O (stereo not drawn) | 7.08 µM (active) |
| COC(=O)c1ccc(/C=N/NC(=O)CC(=O)NC2CCCCC2)cc1 | 7.08 µM (active) |
| O=C(CSC(=S)N1CCCCC1)c1ccccc1 | 15.8 µM (active) |
| CN(C(=O)c1cncc(Br)c1)C1C2CC3CC(C2)CC1C3 (stereo not drawn) | 12.6 µM (active) |
| CCN(CC)C(=S)SCC(=O)c1ccc(F)cc1 | 15.8 µM (active) |
| O=C(CN1N=C(c2ccc(Cl)cc2)CCC1=O)NCc1ccc(F)cc1 | 5.82 µM (active) |

| Compound | Potency |
| --- | --- |
| CC1(C)CC(=O)c2c(noc2-c2ccccc2)C1 | 17.8 µM (active) |
| c1cnc(NC2CCCCCC2)nc1 | 15.8 µM (active) |
| CC1Cc2ccccc2N1C(=O)COC(=O)c1cccnc1Cl (stereo not drawn) | 15.8 µM (active) |
| CC1(c2ccc(NC(=O)c3ccccc3F)cc2)CC1(Cl)Cl (stereo not drawn) | 12.6 µM (active) |
| O=C(COC(=O)CC1CC2CCC1C2)NC(=O)NC1CCCC1 (stereo not drawn) | 15.8 µM (active) |
| Cc1csc(OCC(=O)Nc2ccc(C)c(C)c2)n1 | 17.8 µM (active) |
| Fc1ccccc1CNc1ccc(Cl)cc1 | 11.2 µM (active) |
| CC1Cc2ccccc2N1C(=O)CSC1=NCCS1 (stereo not drawn) | 10 µM (active) |
| O=C(NC1CCCCCC1)C(=S)NCc1ccccc1 | 11.2 µM (active) |
| Nc1ccc(CSc2ccc(Cl)cc2)cc1 | 15.8 µM (active) |
| O=C(CCc1ccccc1)NC(=S)Nc1ccccc1[N+](=O)[O-] | 15.8 µM (active) |
| Cc1ccc(-c2ccc(=O)n(Cc3ccc(F)cc3)n2)cc1 | 35.5 µM (active) |
| Cc1ccc(NC(=O)N2CCCCCC2)cc1C | 6.31 µM (active) |
| COc1ccc(C2=Nn3c(nnc3-c3ccc(OC)cc3)SC2)cc1 | 22.4 µM (active) |
| Fc1ccc(NCc2ccccc2F)cc1Cl | 14.1 µM (active) |
| O=C(NC1CCCCCCC1)c1ccc(Br)o1 | 17.8 µM (active) |
| CCCC(C)NS(=O)(=O)c1ccc(OC)c(C)c1 (stereo not drawn) | 20 µM (active) |
| O=C(CSCc1ccccc1)Nc1cc([N+](=O)[O-])ccc1F | 31.6 µM (active) |
| O=C(COC(=O)C1=COCCO1)NC1CCCCCCC1 | 12.6 µM (active) |
